Several values for one entry are separate records, joined by “and”; a condition that tells them apart may be missing. Identical values can stand only once. Unmarked numbers belong to inactive results. Inconclusive results are not listed. Activity calls are given as the source filed them. Unless noted, calls follow the shape of the dose curve; as a rule, active = well fitted curve in the direction sought with a large enough effect in the repeat runs; inconclusive = weak or mixed curves; inactive = no such curve, though single readings can be large; an effect the other way counts as inactive or inconclusive.

Assay [1] has as its target Estrogen receptor (Homo sapiens) (UniProt P03372). In words: qHTS assay to identify small molecule antagonists of the estrogen receptor alpha (ER-alpha) signaling pathway using the BG1 cell line in the presence of 0.1 nM 17-beta-estradiol (AID 1259244). Also: nearly all actives have a fitted effect of over 50% in size. The method, boiled down:
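Compounds were tested against 0.1 nM (final) 17beta-estradiol in VM7Luc4E2 cells, which express full-length ER-alpha and an ERE-luciferase reporter; luminescence was recorded following 22 h exposure.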
(In general: qHTS replaces the single test concentration by a dilution series.)

The nature of assay [2]: qHTS assay to identify small molecule HDAC inhibitors (AID 1259364).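 Also: wild-type HCT-116 cells with endogenous class I/II HDAC activity; top concentration of the series differs between compounds; nearly all actives have a fitted effect of over 45% in size.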 The method, boiled down:
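Screening used wild-type human colon HCT-116 cells incubated overnight, dosed with compounds for 2 hours, and assayed with a homogeneous luminogenic HDAC I/II reagent for 30 minutes at room temperature.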

The nature of assay [3]: qHTS assay to identify small molecule HDAC inhibitors - cell viability counter screen (AID 1259365). Also: series mostly up to about 92 µM; nearly all actives have a fitted effect of over 50% in size. The method, boiled down: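 Cytotoxicity was gauged in wild-type HCT-116 cells after a brief 2hr treatment with DMSO-dissolved compounds at 37C and 5% CO2, using CellTiter-Glo luminescence developed for 30min at room temperature.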
The nature of assay [4]: qHTS assay to identify small molecule agonists of the sonic hedgehog signaling (Shh) pathway - cell viability counter screen (AID 1259366). Also: nearly all actives have a fitted effect of over 50% in size. The method, boiled down:
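Stable Gli1-Luc NIH/3T3 clone, 2,000 cells/well. Compound exposure 24hr at 37C. Read-out: CellTiter-Fluor fluorescence.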

Assay [5] can be described thus: qHTS assay to identify small molecule antagonists of the sonic hedgehog signaling (Shh) pathway - cell viability counter screen (AID 1259367). Also: nearly all actives have a fitted effect of over 55% in size. The method, boiled down: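 Cytotoxicity was assessed in parallel with Shh reporter activity by measuring live-cell protease fluorescence (CellTiter-Fluor) in NIH/3T3 cells stably carrying Gli1-Luc, treated with compound under conditioned medium stimulation for 23 hr plus 1 hr reagent incubation.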

Assay [6] is described as follows: qHTS assay to identify small molecule agonists of the sonic hedgehog signaling (Shh) pathway (AID 1259368; calls by dose curve;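 also: NIH/3T3-derived 3T3Gli1-Luc cells carrying a stable Gli1-driven firefly luciferase reporter; series mostly up to about 92 µM; nearly all actives have a fitted effect of over 15% in size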). The gist of the method:
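Hedgehog pathway agonism scored by increased firefly luciferase luminescence in 3T3Gli1-Luc cells treated 24 hr at 37 C; detection used a 30 min room-temperature reagent incubation.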

A short description of assay [7]: qHTS assay to identify small molecule antagonists of the sonic hedgehog signaling (Shh) pathway (AID 1259369; calls by dose curve; also: nearly all actives have a fitted effect of over 45% in size). The gist of the method:
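NIH/3T3 stable Gli1-Luc clone, 2,000 cells/well, 4hr settle; cpd + conditioned medium 24hr; Luc reagent 30min RT; luminescence.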

The target of assay [8] is Estrogen receptor beta (Homo sapiens) (UniProt Q92731). In words: qHTS assay to identify small molecule agonists of the estrogen receptor beta (ER-beta) signaling pathway (AID 1259377; active = well fitted activation curve with a large enough effect in the signal ratio in the repeat runs, not every such curve was filed as active; the % refers to the signal ratio). The gist of the method: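 Measured by fluorescence intensity from a B/G FRET beta-lactamase substrate (2 h, room temperature) in ER-beta-UAS-bla HEK293T cells treated with DMSO-dissolved compounds for 16 hr at 37C and 5% CO2.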
Estrogen receptor beta (Homo sapiens), sequence (Q92731 whole entry, looked up): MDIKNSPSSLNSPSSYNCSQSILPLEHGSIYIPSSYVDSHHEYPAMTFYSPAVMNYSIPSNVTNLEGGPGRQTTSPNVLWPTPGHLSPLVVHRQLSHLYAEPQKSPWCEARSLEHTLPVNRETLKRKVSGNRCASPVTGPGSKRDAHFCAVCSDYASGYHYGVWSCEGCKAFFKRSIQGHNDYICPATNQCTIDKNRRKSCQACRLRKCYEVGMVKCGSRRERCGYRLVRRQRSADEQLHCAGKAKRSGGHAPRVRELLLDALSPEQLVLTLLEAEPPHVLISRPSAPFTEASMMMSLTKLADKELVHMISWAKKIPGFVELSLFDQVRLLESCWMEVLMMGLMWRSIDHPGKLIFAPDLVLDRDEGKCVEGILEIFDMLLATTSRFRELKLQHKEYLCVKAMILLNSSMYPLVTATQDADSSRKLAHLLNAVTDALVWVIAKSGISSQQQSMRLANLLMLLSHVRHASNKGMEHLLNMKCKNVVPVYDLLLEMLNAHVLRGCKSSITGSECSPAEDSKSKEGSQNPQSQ

Assay [9] has the same target. In words: qHTS assay to identify small molecule antagonists of the estrogen receptor beta (ER-beta) signaling pathway (AID 1259378; active = well fitted inhibition curve with a large enough effect in the signal ratio in the repeat runs, not every such curve was filed as active; the % refers to the signal ratio). The gist of the method:
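ER-beta-UAS-bla HEK293T (GripTite) cells in 2% charcoal-stripped FBS medium were preincubated 6 hr at 37C, dosed with compound, then stimulated with 1 nM E2 (final) for 16 hr; beta-lactamase reporter read by B/G FRET fluorescence after 2 hr substrate loading.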

Assay [10] is described as follows: qHTS assay to identify small molecule agonists of the androgen receptor (AR) signaling pathway in the presence of an antagonist - cell viability counter screen (AID 1259379).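 Also: MDA-kb2 human breast cancer cells carrying an MMTV luciferase reporter; series mostly up to about 92 µM; nearly all actives have a fitted effect of over 25% in size.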 The gist of the method: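 MDA-kb2 viability measured by CellTiter-Fluor fluorescence in the same wells as the luciferase signal; nilutamide 3.0uM final; 15-point compound titration; 16 hr at 37C.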

The nature of assay [11]: qHTS assay to identify small molecule agonists of the estrogen receptor beta (ER-beta) signaling pathway - cell viability counter screen (AID 1259380). Also: nearly all actives have a fitted effect of over 30% in size. Also: potency is read from the fitted curve at half-maximal effect. The gist of the method: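 Measured: luminescence from CellTiter-Glo after 30 min at room temperature, added to wells already read for the LiveBLAzer FRET reporter (2 hr substrate); ER-beta-UAS-bla HEK293T cells had 16 hr compound treatment at 37C, 5% CO2.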

Assay [12] is described as follows: qHTS assay to identify small molecule antagonists of the estrogen receptor beta (ER-beta) signaling pathway - cell viability counter screen (AID 1259382). Also: nearly all actives have a fitted effect of over 55% in size. Also: potency is read from the fitted curve at half-maximal effect. The method, boiled down:
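Readout: luminescence, CellTiter-Glo, same wells as bla assay. System: ER-beta-UAS-bla GripTite HEK293T, 2% charcoal-stripped FBS. Exposure: compounds plus 1nM 17-beta-estradiol, 16 hr, 37C.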

The target of assay [13] is Estrogen receptor (Homo sapiens) (UniProt P03372). In words: qHTS assay to identify small molecule agonists of the estrogen receptor alpha (ER-alpha) signaling pathway in the presence of an antagonist (AID 1259383; calls by dose curve; also: top concentration of the series differs between compounds; nearly all actives have a fitted effect of over 15% in size). The method, boiled down:
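Quantitative HTS confirmation: compounds titrated at 15 concentrations onto estrogen-deprived VM7Luc4E2 cells carrying a four-ERE luciferase construct, with ICI-182,780 present at 10.0nM final. Signal is luminescence after 22hr exposure.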

A short description of assay [14]: qHTS assay to identify small molecule agonists or antagonists of the thyroid stimulating hormone receptor (TSHR) signaling pathway - wild type cell line counter screen (AID 1259384; calls by dose curve). The method, boiled down:
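Wild-type HEK293 cells were plated 18 h at 37 C/5% CO2, pin-dosed with compound plus Ro20-1724 medium, held 30 min at room temperature, then given cAMP-d2 and anti-cAMP-cryptate; fluorescence was read after 1 h. Fifteen concentrations, triplicate.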

In assay [15] the target is Thyrotropin receptor (Homo sapiens) (UniProt P16473). In words: qHTS assay to identify small molecule antagonists of the thyroid stimulating hormone receptor (TSHR) signaling pathway (AID 1259385; calls by dose curve; also: nearly all actives have a fitted effect of over 20% in size). The gist of the method:
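TSHR-HEK293 cells were plated and held 18 h at 37C/5% CO2, then given compound plus Ro20-1724 and stimulated with TSH at 1.5 ng/mL final. After 30 min at room temperature, cAMP was detected with cAMP-d2/anti-cAMP-cryptate (1 h) by fluorescence.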

Assay [16] is described as follows: qHTS assay to identify small molecule agonists of the estrogen receptor alpha (ER-alpha) signaling pathway in the presence of an antagonist - cell viability counter screen (AID 1259386).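 Also: series mostly up to about 92 µM; cells exposed to compounds for 22 h at 37 °C before the viability read; nearly all actives have a fitted effect of over 30% in size.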 The method, boiled down: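 The test measures whether compounds kill ER-alpha reporter cells (VM7Luc4E2) under antagonist co-treatment (ICI-182,780, 10.0nM). Fluorescence from CellTiter-Fluor is read after a 22hr exposure.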

Assay [17] deals with Progesterone receptor (Homo sapiens) (UniProt P06401). In words: qHTS assay to identify small molecule agonists of the progesterone receptor (PR) signaling pathway (AID 1346784; calls by dose curve; also: nearly all actives have a fitted effect of over 30% in size). The method, boiled down:
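The screen uses PR-UAS-bla HEK 293T cells in charcoal-stripped serum (2%). Compounds are applied for 16 hr at 37C after a 6 hr pre-incubation, and reporter activity is detected with a FRET beta-lactamase substrate after 2 hr at room temperature.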

A short description of assay [18]: qHTS assay to identify small molecule phospholipidosis (PLD) inducers (AID 1259344; active = well fitted curve in the direction sought with a large enough effect; an effect the other way counts as inactive or inconclusive). The gist of the method:
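Cells (HepG2, 900 per well) attach for 4 h, receive LipidTOX Red and compound together, incubate 24 h at 37 C, are fixed 30 min with paraformaldehyde/Hoechst, then imaged at one site per well.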

Assay [19] deals with Androgen receptor (Homo sapiens) (UniProt P10275). In words: qHTS assay to identify small molecule agonists of the androgen receptor (AR) signaling pathway in the presence of an antagonist (AID 1259381; calls by dose curve; also: nearly all actives have a fitted effect of over 15% in size). The gist of the method: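 Luminescent ONE-Glo read, 30min at room temperature, follows 16hr compound exposure (15 concentrations) of MDA-kb2 cells at 37C, 0% CO2, with nilutamide added at 3.0uM final.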
Androgen receptor (Homo sapiens), sequence (P10275 whole entry, looked up): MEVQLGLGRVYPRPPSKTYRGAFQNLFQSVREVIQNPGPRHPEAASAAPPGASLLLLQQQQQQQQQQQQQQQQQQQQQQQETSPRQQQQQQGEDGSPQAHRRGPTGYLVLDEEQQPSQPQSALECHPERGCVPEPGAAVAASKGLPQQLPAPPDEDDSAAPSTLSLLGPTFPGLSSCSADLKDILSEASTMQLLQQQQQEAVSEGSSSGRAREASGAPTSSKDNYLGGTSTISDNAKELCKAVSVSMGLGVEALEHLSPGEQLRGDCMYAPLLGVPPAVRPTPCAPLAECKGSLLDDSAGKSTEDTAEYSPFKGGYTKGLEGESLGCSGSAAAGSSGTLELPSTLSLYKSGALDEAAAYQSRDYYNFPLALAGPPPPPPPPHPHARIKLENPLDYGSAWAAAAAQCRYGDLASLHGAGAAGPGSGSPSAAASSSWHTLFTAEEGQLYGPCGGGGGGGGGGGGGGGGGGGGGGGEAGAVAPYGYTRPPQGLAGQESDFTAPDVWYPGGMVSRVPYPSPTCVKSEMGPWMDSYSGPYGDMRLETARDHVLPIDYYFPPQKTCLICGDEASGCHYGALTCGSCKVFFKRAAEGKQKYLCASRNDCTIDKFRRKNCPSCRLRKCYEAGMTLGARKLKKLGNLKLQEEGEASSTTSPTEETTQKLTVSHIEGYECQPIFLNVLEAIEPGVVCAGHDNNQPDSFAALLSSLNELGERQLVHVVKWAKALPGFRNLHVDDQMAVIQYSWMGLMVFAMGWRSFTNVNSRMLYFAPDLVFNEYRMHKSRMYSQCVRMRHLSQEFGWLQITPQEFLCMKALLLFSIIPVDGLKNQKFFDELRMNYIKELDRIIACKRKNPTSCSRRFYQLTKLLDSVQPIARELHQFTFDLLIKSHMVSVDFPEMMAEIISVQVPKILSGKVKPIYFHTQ
% is scaled to controls: 0 for no effect and ±100 for the full control effect.

Estrogen receptor (Homo sapiens), sequence (P03372 whole entry, looked up): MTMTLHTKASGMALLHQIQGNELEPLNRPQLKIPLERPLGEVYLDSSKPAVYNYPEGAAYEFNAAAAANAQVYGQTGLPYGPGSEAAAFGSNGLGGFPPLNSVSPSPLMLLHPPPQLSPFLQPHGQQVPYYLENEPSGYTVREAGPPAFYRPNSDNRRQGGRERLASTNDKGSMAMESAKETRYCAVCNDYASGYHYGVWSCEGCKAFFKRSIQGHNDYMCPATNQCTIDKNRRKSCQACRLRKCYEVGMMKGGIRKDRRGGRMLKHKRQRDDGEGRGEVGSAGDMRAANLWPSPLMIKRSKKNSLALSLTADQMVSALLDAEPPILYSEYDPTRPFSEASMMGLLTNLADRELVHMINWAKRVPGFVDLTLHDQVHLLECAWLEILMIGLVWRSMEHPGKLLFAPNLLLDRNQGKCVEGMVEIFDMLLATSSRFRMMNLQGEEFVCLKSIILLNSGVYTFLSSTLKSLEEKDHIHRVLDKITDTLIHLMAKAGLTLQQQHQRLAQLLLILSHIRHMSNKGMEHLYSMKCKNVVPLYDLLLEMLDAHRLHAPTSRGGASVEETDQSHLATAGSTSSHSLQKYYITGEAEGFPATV
Thyrotropin receptor (Homo sapiens), sequence (P16473 whole entry, looked up): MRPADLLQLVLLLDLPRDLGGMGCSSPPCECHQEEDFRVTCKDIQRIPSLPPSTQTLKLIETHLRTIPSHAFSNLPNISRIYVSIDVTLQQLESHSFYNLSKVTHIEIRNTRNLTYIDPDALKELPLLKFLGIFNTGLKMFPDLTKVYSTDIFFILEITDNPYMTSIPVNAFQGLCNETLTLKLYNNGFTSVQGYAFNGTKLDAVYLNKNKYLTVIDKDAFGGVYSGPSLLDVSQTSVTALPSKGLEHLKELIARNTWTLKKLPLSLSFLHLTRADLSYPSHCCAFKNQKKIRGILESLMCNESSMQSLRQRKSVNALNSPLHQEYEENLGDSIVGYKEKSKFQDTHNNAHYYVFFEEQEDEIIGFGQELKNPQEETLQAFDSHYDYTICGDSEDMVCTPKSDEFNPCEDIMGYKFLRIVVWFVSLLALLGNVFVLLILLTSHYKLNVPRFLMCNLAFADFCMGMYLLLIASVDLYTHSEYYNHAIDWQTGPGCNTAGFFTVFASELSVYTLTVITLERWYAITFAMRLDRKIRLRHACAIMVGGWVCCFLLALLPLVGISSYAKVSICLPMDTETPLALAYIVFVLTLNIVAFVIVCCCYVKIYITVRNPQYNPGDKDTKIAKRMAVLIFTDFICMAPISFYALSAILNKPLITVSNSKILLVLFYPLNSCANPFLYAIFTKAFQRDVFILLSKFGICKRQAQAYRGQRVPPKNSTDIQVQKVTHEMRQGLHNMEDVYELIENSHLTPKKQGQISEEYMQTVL
Progesterone receptor (Homo sapiens), sequence (P06401 whole entry, looked up): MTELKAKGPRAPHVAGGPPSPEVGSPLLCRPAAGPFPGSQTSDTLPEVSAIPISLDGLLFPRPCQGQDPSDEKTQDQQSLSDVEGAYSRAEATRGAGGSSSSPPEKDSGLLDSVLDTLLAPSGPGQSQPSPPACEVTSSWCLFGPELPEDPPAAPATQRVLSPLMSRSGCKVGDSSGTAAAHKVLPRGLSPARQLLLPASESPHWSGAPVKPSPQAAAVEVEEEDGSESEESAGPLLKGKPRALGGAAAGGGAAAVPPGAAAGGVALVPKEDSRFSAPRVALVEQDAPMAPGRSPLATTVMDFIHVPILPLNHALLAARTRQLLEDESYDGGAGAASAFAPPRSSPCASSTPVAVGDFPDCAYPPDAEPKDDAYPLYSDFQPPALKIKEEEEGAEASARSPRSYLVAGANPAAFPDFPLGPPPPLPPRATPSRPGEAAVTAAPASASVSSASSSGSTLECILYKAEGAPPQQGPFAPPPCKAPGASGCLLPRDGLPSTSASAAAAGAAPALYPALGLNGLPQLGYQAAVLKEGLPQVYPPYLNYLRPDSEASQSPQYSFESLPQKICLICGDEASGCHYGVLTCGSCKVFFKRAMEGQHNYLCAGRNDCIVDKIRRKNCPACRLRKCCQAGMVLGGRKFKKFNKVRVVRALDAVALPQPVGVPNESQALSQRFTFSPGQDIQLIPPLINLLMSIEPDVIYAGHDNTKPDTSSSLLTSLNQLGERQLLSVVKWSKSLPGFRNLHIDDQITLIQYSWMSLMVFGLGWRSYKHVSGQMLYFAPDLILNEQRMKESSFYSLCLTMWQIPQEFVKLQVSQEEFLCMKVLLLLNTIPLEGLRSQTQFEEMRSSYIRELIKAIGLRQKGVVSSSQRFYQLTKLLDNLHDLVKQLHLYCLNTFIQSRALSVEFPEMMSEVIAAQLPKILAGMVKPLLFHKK

With `CO[Si](OC)(OC)c1ccccc1`, the Potency entry in assay [1], in [2], in assay [3], in [4], in assay [5] and in assay [6] was “inactive” each time. The Potency entry in assay [7], in assay [9], in assay [10], in assay [11], in [12] and in assay [13] was “inactive” each time. Also, the Potency result in assay [14], in [15], in assay [16] and in assay [17] was “inactive” each time. For the same molecule, the outcome in assay [8] was inactive.
In the case of `O=C(O)c1cc(Cl)cc(Cl)c1`, the Potency result in assay [1], in [2], in assay [3], in assay [4], in assay [5] and in assay [6] was “inactive” in each case. Further, the Potency result in assay [7], in [9], in [10], in assay [11], in assay [12] and in assay [13] was “inactive” throughout. In addition, the Potency result in assay [14], in assay [15], in assay [16] and in assay [17] was “inactive” each time. Besides, the molecule was classed as inactive in [8].
As for `CCC(C)(C)C(=O)O[C@H]1C[C@@H](C)C=C2C=C[C@H](C)[C@H](CC[C@@H]3C[C@@H](O)CC(=O)O3)[C@H]21`, the Potency entry in assay [1], in assay [18], in [2], in assay [3], in [5] and in assay [6] was “inactive” throughout. Besides, the Potency result in assay [10], in [13], in assay [14], in assay [15], in assay [16] and in assay [17] was “inactive” each time. Further, the result in assay [8] was inactive. Also, the Potency in assay [11] was 27.3 µM (active) and 13.3 µM (active); in assay [12] it was 11.9 µM (active).
`CCOc1ccc2c(c1)C(C)=CC(C)(C)N2`: the Potency result in assay [1], in [18], in [3], in assay [4], in assay [5] and in [6] was “inactive” throughout. The Potency entry in assay [10], in assay [11], in assay [19], in assay [12], in [13] and in assay [14] was “inactive” throughout. Also, the Potency entry in assay [15] and in [17] was “inactive” throughout.
As for `CCN1CCCC1CNC(=O)c1cc(S(=O)(=O)CC)c(N)cc1OC` (configuration not stated), the Potency entry in assay [1], in assay [2], in assay [3], in [4], in [5] and in assay [6] was “inactive” in each case. Moreover, the Potency entry in assay [7], in [11], in assay [12], in assay [13], in assay [14] and in assay [15] was “inactive” each time. Also, the Potency result in assay [16] and in assay [17] was “inactive” in each case. The PLD induction in assay [18] is -3.27% [at 7.66 µM].
As to `NCCCCCC(=O)O`, the Potency result in assay [1], in [18], in assay [3], in assay [4], in [5] and in assay [6] was “inactive” in each case. Further, the Potency entry in [7], in [10], in assay [11], in assay [12], in assay [13] and in [14] was “inactive” throughout. The Potency entry in assay [15] and in [17] was “inactive” throughout.
Turning to `CCn1cc(C(=O)O)c(=O)c2cc(F)c(N3CCNC(C)C3)c(F)c21` (configuration not stated), the Potency result in [1], in assay [18], in assay [3], in [4], in assay [5] and in [6] was “inactive” in each case. Moreover, the Potency result in assay [7], in [10], in [11], in [12], in assay [13] and in assay [14] was “inactive” each time. In addition, the Potency entry in [15], in [16] and in assay [17] was “inactive” in each case.

The values above are taken from PubChem BioAssay (Tox21).
